Laboratory results reported in ChEMBL document CHEMBL3433997, “St. Jude Leishmania screening dataset” (2016).

Experiments:
Format in all cases: functional
[1] = biological target: Solute carrier family 2, facilitated glucose transporter member 1 (Homo sapiens) (UniProt P11166); experiment: ST_JUDE_LEISH: Cytotoxicity at 2uM final concentration against transgenic Leishmania Mexicana promastigotes LmGLUT1 that are glucose transport deficient and complemented with the human glucose transporter GLUT1. Activity is measured by DNA content using SYBR green in vitro
[2] = biological target: Hexose transporter 1 (Plasmodium falciparum) (UniProt O97467); experiment: ST_JUDE_LEISH: Cytotoxicity at 2uM final concentration against transgenic Leishmania Mexicana promastigotes LmPfHT that are glucose transport deficient and complemented with the Plasmodium falciparum hexose transporter. Activity is measured by DNA content using SYBR green in vitro
[3] = biological target: Glucose transporter (Leishmania mexicana) (UniProt O61059); experiment: ST_JUDE_LEISH: Cytotoxicity at 2uM final concentration against transgenic Leishmania Mexicana promastigotes LmGT2 that are glucose transport deficient and complemented with the L. Mexicana glucose transporter 2. Activity is measured by DNA content using SYBR green in vitro

Solute carrier family 2, facilitated glucose transporter member 1 (Homo sapiens), sequence (P11166 whole entry): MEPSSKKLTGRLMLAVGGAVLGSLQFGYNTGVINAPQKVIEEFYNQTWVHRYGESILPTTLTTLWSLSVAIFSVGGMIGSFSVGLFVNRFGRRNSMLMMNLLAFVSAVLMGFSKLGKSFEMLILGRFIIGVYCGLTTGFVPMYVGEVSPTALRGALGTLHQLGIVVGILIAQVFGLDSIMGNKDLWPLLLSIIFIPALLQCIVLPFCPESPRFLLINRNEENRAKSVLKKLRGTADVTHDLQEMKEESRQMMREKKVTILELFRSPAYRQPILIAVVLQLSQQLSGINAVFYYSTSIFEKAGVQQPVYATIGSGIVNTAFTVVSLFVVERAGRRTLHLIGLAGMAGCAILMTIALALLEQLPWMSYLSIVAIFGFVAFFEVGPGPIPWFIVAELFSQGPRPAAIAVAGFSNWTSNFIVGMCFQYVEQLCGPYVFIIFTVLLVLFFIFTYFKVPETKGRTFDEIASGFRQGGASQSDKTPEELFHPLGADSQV

SMILES	inhibition [1] [%]	inhibition [2] [%]	inhibition [3] [%]
Cc1nc(C)c(CC(=O)Nc2ccc(-c3ccc(-c4nc5cc(C(F)(F)F)ccc5[nH]4)s3)cc2)s1	2.35	2.1	-0.02
O=C(NCCCCCN1CCC(c2c[nH]c3ccccc23)CC1)Nc1ccc(I)c(Cl)c1	7.04	4.76	5.92
COc1cccc(C2CCN(CCN3CCC(NC(=O)c4ccc(-c5ccc(C#N)cc5)cc4)CC3)CC2)c1	-1.18	0.31	0.19
Cc1cccc2nc(-c3ccc(-c4ccc(CN5CCCC(O)C5)cc4)s3)[nH]c12 (stereo unspecified)	6.59	7.2	3.86
O=C(Nc1ccc(I)cc1)Nc1ccc(Cn2ncc(N3CCCNCC3)c(Cl)c2=O)cc1	-2.09	-3.01	0.24
CCOC(=O)/C(=N\OC(C)(C)C(=O)NCc1ccc(O)c(O)c1)c1csc(NC(c2ccccc2)(c2ccccc2)c2ccccc2)n1	-2.31	-1.09	-1.17
CC(Cc1ccc(C(=O)Nc2ccc(CC(C)NCCc3cccc(Cl)c3)cc2)cc1)NCCc1ccc(C(F)(F)F)cc1 (stereo unspecified)	56.4	37.1	48.1
CCC(=O)c1ccc(-c2ccc(=O)n(CC(=O)N(CCN(CC)CC)Cc3ccc(-c4ccc(C(F)(F)F)cc4)cc3)n2)cc1	0.37	1.05	-1.47
Nc1ncc(-c2ccccc2)cc1/C=C/c1cccnc1	0.64	-2.47	0.23
N[C@@H](Cc1ccc(O)cc1)C(=O)NC(c1ccccc1)c1c(O)ccc2ccccc12 (stereo partly specified)	-0.12	-0.91	-0.99
CC(C)Sc1nc2c(c(=O)n1CCc1ccccc1)C1(CCCC1)Cc1ccccc1-2	1.78	2.51	2.88
Cc1cccc2nc(-c3ccc(-c4cccc(CNC5CCN(C)CC5)c4)s3)[nH]c12	-2.43	2.74	-0.61
COc1ccc2ncc(F)c(CCN3CCC(NCc4cc(Br)c5c(c4)OCCO5)CC3)c2n1	18.9	31.4	14.3
Cc1cc(=NN=Cc2ccc(Cl)cc2)c2ccccc2[nH]1	4.28	6.86	3.97
NS(=O)(=O)c1cccc(Nc2nccc(-c3c(-c4cccc(NC(=O)c5c(F)cccc5F)c4)nn4ccccc34)n2)c1	2.78	7.67	1.61
O=C(NC1CCCCN(Cc2ccc3c(c2)OCCO3)C1)c1cc(-c2ccccc2F)cs1 (stereo unspecified)	12.7	16.4	12.8

SMILES	inhibition [1] [%]	inhibition [2] [%]	inhibition [3] [%]
COc1cc(Cc2cnc3nc(N)nc(N)c3c2C)cc(OC)c1OC	1.29	1.49	1.69
CCCCCCC1(C)N=C(N)N=C(N)C1c1ccc(Cl)c(Cl)c1 (stereo unspecified)	1.71	1.39	0.06
O=[N+]([O-])c1nc(Br)n(Cc2ccc(Cl)cc2)n1	3.1	3.81	4.39
CC(C)(C)NCC(O)COc1ccc(Cl)cc1C1=NNC(=O)CC1 (stereo unspecified)	1.53	1.45	0.82
COc1cc(Br)ccc1N1CCN(CCCCNC(=O)c2ccc(NC(=O)c3ccc(Cl)cc3)cc2)CC1	2.1	2.33	1.5
COc1ccc(CNCc2ccccc2)cc1-c1ccc(S(=O)(=O)NCCN2CCCC2)cc1	2.89	1.76	-2.76
CCCNCc1ccc(-c2ccc(CN(CCOC)C(=O)c3ccc([N+](=O)[O-])c(C)c3)cc2)nc1	3.77	1.8	1.19
CN(C)CCCOc1cc(NC(=O)Nc2ccc(-c3ccncc3)c3ccccc23)ccc1I	6.91	6.1	7.69
CC(Sc1nc2sccc2c(=O)n1C)C(=O)Nc1ccc2c(c1)OCO2 (stereo unspecified)	4.94	5.47	3
CCC(C)(C)C1CCc2[nH]c3ccccc3c(=O)c2C1 (stereo unspecified)	9.6	26.9	6.59
CC(C)(C)COC(=O)c1ccc(NC(=O)N[C@@H](Cc2ccc(O)cc2)C(=O)NC2CCN(Cc3ccc(O)cc3)C2)cc1 (stereo partly specified)	-2.22	-2.38	-0.79
Cc1cc(N(C)C)nc(Nc2ccc(NC(=O)c3ccc(F)cc3)cc2)n1	5.57	8.06	3.85
Cc1cc(C2CCN(CCCCNC(=O)c3ccc(-c4ccc(C(F)(F)F)cc4)cc3)CC2)c(C)cc1OCC(N)=O	0.54	1.14	0.73
CC(=O)Nc1cccc(C(=O)Nc2cccc(-c3ccc(-c4nc5cc(F)ccc5[nH]4)s3)c2)c1	2.81	3.63	0.19
O=C(Nc1cccc(CN2CCCN(Cc3ccc(O)cc3)CC2)c1)c1ccc(Cl)c(Cl)c1	10.6	11	5.2
O=C(NCCc1ccc(Cl)c(Cl)c1)c1ccc(CNC(=O)c2ccc(O)c(-c3ccc(Cl)c(Cl)c3)c2)cc1	0.99	1.15	1.06
